KDM4E inh = qHTS Assay for Inhibitors of Human Jumonji Domain Containing 2E (JMJD2E). Lysine-specific demethylase 4E (Homo sapiens), B2RXH2. JMJD2E catalytic domain, FDH-coupled NADH fluorescence (FDH is formaldehyde dehydrogenase). Potency, µM (top dose mostly 57.1 µM), for the others: at the top dose activity change, negative = inhibition, usual class: inhibitors. 230,000 tested, 1.6% active. AID 2147, 2009;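 further: potency means the concentration at half of the fitted maximal effect; 0% = wells with enzyme and -100% = buffer wells without enzyme; nearly all actives have a fitted effect of over 50% in size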
HPGD inh = qHTS Assay for Inhibitors of HPGD (15-Hydroxyprostaglandin Dehydrogenase); 15-hydroxyprostaglandin dehydrogenase [NAD(+)] (Homo sapiens), P15428; AID 894, 2007; purified HPGD, NADH fluorescence kinetic, PGE2 substrate; Potency, µM, for the others: at the highest dose activity change, negative = inhibition, usual class: inhibitors; 150,000 tested, 4.3% active; further: potency means the concentration at half of the fitted maximal effect; on the % scale 0 is the no-effect control and ±100 the full control effect
Target sequence (P15428 whole entry, looked up): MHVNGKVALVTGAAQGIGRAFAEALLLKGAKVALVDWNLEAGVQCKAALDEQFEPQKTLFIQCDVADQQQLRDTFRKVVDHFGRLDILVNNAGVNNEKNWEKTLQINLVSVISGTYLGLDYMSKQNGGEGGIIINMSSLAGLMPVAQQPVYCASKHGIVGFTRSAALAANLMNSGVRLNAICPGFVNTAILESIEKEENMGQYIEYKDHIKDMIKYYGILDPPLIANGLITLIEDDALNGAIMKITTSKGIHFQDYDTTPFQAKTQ
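NADH formation kinetics: reaction with 30 uM PGE2 and 1 mM NAD+ (final), 20 nM enzyme, Tris-HCl pH 8 with Tween 20, after 15 min compound preincubation at room temperature. Fluorescence change, last versus first of five reads.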
HTT cytoprotect = qHTS Multiplex Assay to Identify Dual Action Probes in a Cell Model of Huntington: Cytoprotection (ATP). Potency, µM (doses to about 56.4 µM), for the others: cytoprotection (ATP increase), hits mostly activators. 230,000 tested, 0.14% active. PC12 HTT-Q103 induced, cytoprotection, ATP luminescence, 40 h; active means well fitted curve in the direction sought with a large enough effect; inconclusive means small, poorly fitted or top-dose-only effect, or another doubt; inactive means no such curve, though single readings can be large; an effect the other way counts as inactive or inconclusive; further: potency means the concentration at half of the fitted maximal effect; % of control where 0% means no effect; nearly all actives have a fitted effect of over 45% in size
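Huntington model: PC12 line, ecdysone-inducible HTTQ103 exon1–GFP, tebufenozide 100 nM. Test articles in a dose series. Endpoint luminescence from cellular ATP.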
HTT aggregate = qHTS Multiplex Assay to Identify Dual Action Probes in a Cell Model of Huntington: Aggregate Formation (GFP). Potency, µM (series often up to 46.1 µM), inactives show at the highest dose activity change, negative = inhibition, actives largely listed as inhibitors. PC12 HttQ103-GFP aggregates, Acumen cytometry, 40 h. 220,000 tested, 1.1% active; active means well fitted curve in the direction sought with a large enough effect; inconclusive means small, poorly fitted or top-dose-only effect, or another doubt; inactive means no such curve, though single readings can be large; an effect the other way counts as inactive or inconclusive; further: potency means the concentration at half of the fitted maximal effect; on the % scale 0 is the no-effect control and ±100 the full control effect; nearly all actives have a fitted effect of over 60% in size
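Aggregates are detected as GFP objects 1–25 µm with signal 6 STDEV over background in lysates of induced PC12 cells. These carry Huntingtin exon 1 with 103 glutamines fused to GFP under an ecdysone promoter; compounds titrated.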
ALDH1A1 block = qHTS Assay for Inhibitors of Aldehyde Dehydrogenase 1 (ALDH1A1). Aldehyde dehydrogenase 1A1 (Homo sapiens), P00352. Purified ALDH1A1, NADH fluorescence, propionaldehyde substrate. Potency, µM (doses to about 75.3 µM), inactives show top-dose activity, negative = inhibition, hits mostly inhibitors. 220,000 tested, 7.3% active. AID 1030, 2008;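 further: potency means the concentration at half of the fitted maximal effect; plate controls were no enzyme wells and a reference inhibitor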
Target sequence (P00352 whole entry, looked up): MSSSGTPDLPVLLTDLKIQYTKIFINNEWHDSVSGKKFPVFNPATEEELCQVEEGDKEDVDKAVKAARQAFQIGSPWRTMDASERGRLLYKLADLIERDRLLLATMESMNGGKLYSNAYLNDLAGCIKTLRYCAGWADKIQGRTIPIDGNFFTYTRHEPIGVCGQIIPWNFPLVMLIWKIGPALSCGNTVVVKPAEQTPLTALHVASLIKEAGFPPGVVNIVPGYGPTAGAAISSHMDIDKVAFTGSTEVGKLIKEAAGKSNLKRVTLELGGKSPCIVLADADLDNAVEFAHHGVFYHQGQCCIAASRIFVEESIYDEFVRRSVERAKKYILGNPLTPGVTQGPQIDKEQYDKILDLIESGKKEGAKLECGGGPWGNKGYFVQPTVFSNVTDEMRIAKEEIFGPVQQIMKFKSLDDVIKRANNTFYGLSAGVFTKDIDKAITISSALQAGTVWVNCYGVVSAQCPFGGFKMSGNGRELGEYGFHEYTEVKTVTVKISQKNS
CBFb-RUNX1 inh = qHTS Assay for Compounds Blocking the Interaction Between CBF-beta and RUNX1 for the Treatment of Acute Myeloid Leukemia; 230,000 tested, under 10 active; AlphaScreen CBFb-His/RUNX1-biotin binding, biochemical; Potency, µM (titrated, usually from 59.8 µM), inactives show at the top dose activity, negative = inhibition, usual class: inhibitors; AID 1477, 2009; active means well fitted curve in the direction sought with a large enough effect; inconclusive means small, poorly fitted or top-dose-only effect, or another doubt; inactive means no such curve, though single readings can be large; an effect the other way counts as inactive or inconclusive; further: % of control where 0% means no effect
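Compounds were screened at multiple concentrations against a preformed CBF-beta(His)/RUNX1(biotin) complex (30 nM of each) for 15 min at room temperature, followed by 90 min with nickel and streptavidin beads and AlphaScreen reading.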
Numbers without * were called inactive; ? = inconclusive; . = no result given; [ ] = remark or other dose. A selection: hits, their analogues and other compounds. The true share with any hit is near 9.8%. Unless noted, the call rests on the fitted dose curve; in most records, active means well fitted inhibition curve with a large enough effect (not every such curve was filed as active); inconclusive means small, poorly fitted or top-dose-only effect, or another doubt; inactive means no such curve, though single readings can be large or run the other way.

SMILES | KDM4E inh | HPGD inh | HTT cytoprotect | HTT aggregate | ALDH1A1 block | CBFb-RUNX1 inh
O=C1CN(C(=O)CSc2nc3cc(Cl)ccc3c(=O)n2Cc2ccccc2)c2ccccc2N1 | -5% | -17% | -1%[10 µM] | -16% | 7.9µM* | -1%
O=C1CC(N2CCN(c3cccc(C(F)(F)F)c3)CC2)C(=O)N1c1ccccc1 (centres undefined) | 9% | -1% | -4% | 5% | -10% | 7%
Cc1cccc(-n2c(=S)[nH]c3nc4c(cc3c2=O)COC(C)(C)C4)c1 | -19% | . | 20%[10 µM] | 7%[9.22 µM] | 0.71µM* | ?
CCC(=O)Nc1ccc2c(c1)ncn2-c1ccccc1OC | 10% | -16% | 3% | -4% | -5% | -1%
CCCCCC(=O)NC(=S)Nc1ccc(N2CCCCC2)c(Cl)c1 | 2% | . | -1% | 0% | 8% | -1%
O=C(CSCc1ccccc1)N1CCN(Cc2ccc3c(c2)OCO3)CC1 | -10% | -8% | -14%[10 µM] | -12% | -10% | -8%
CC1=CC(=O)C2=C(C)CC[C@@H]3[C@H](OC(=O)[C@H]3C)[C@H]12 | . | . | -23% | . | . | .
CC(C)Sc1nc2c(c(=O)[nH]c(=O)n2C)n1CC(O)COc1ccccc1 (centres undefined) | -6% | . | -14% | -11% | ? | -2%
Cc1cc(Cl)cc(Cl)c1OCC(=O)NCc1ccco1 | -9% | 25µM* | -29% | 29% | ? | -7%
O=C(COC(=O)c1ccc(S(=O)(=O)N2CCCC2)cc1)NCc1ccco1 | -13% | . | -7%[10 µM] | -1%[9.22 µM] | . | -4%
Cc1cc(C)c(C(=O)CSc2n[nH]c(-c3ccncc3)n2)c(C)c1 | -2% | . | -43% | 4% | 11% | -11%
CCOC(=O)c1c(NC(=O)Cc2cccs2)sc2c1CCCC2 | -24% | . | -35% | -11% | -6% | 5%
CC12CCC(C(=O)NNc3ccccc3)(C(=O)C1=O)C2(C)C (centres undefined) | -6% | . | -9%[10 µM] | -30%[9.22 µM] | . | 7%
O=S(=O)(CC12C3C4C5C1C2C(Br)(C43)C51OCCO1)c1ccccc1 (centres undefined) | 5% | -6% | . | . | 11µM* | .
NCCc1ccc(O)c(O)c1 | 13µM* | 4% | -65% | -6% | 4% | .
Cc1ccc(C)c(C(C)NC(=O)c2ccccc2Br)c1 (centres undefined) | 0% | -2% | . | -10% | 3% | 4%
Cc1ccc(Nc2nc(N)nc(CN3CCN(C(=O)c4ccco4)CC3)n2)cc1Cl | -4% | -25% | -15%[0.074 µM] | 10%[9.22 µM] | 7.9µM* | 3%
O=S(=O)(Nc1ccc(Cl)cc1)c1ccc(N2CCOCC2)c(NC(=S)NCCN2CCOCC2)c1 | -27% | . | . | 9% | 8.9µM* | -2%
Cc1cccc(NCCC(=O)c2ccc(Br)cc2)c1 | -4% | -10% | 2% | 2% | 0.79µM* | -5%
c1ccc(N2CCN(c3ncnc4sc5c(c34)CCC5)CC2)cc1 | ? | -20% | -14% | 11µM* | ? | -12%
CCn1c(=O)cc(SCC(=O)Nc2cccc(C)n2)c2ccccc21 | -18% | . | -19% | 1% | ? | 1%
COc1ccc(C(=O)CSc2nc3ccccc3n2CC(=O)c2ccccc2)cc1 | -7% | -5% | -10% | -10% | 25µM* | -3%
O=C(CC1NCCNC1=O)OCCCc1ccccc1 (centres undefined) | 0% | -5% | 34% | 26% | 0% | -3%
O=C(O)C1CC(=O)n2c(nc3ccccc32)S1 (centres undefined) | 6% | -17% | 17% | 9% | 25µM* | -10%
O=C(Nc1ccccc1CC[N+](=O)[O-])N1CCN(c2ccccc2)CC1 | ? | . | -20% | ? | 8.9µM* | -11%
SMILES | KDM4E inh | HPGD inh | HTT cytoprotect | HTT aggregate | ALDH1A1 block | CBFb-RUNX1 inh
CCN(Cc1ccccc1)c1ccc(/C=N/NC(=O)c2cccc(S(=O)(=O)N3CCOCC3)c2)cc1 | ? | ? | 31%[10 µM] | -11% | ? | 15%
OC(CNc1nc2ccccc2s1)c1ccccc1 (centres undefined) | 2% | 10µM* | 8% | -24% | 7% | -4%
O=C(C(=O)N1CCN(c2ccccc2F)CC1)c1c[nH]c2ccccc12 | -7% | . | 10% | 4% | -6% | -1%
COc1ccc(/C=C2\CN(Cc3ccccc3)C/C(=C\c3ccc(OC)cc3OC)C2=O)c(OC)c1 | -28% | -14% | -68% | -16% | 18µM* | -27%
O=S(=O)(c1ccc(F)cc1)c1nc(-c2ccco2)oc1Nc1ccc(F)cc1 | ? | -16% | 6%[10 µM] | 2% | ? | -10%
O=C(C1CC(c2ccc(F)cc2)=NO1)N1CCCc2ccccc21 (centres undefined) | 5% | -8% | 2% | 3% | 3% | 6%
COc1ccc(O)c(/C=N/NC(=O)CSc2nnc(C)n2-c2ccccc2)c1 | 22µM* | -14% | -43% | 7.9µM* | 7% | -2%
O=C(O)c1cc(-c2ccc(Cl)s2)[nH]n1 | 1% | . | -18%[10 µM] | 4%[9.22 µM] | . | 4%
S=C(NC1CCCC1)N1CCN(c2ccc(Cl)cc2)CC1 | -9% | . | -37%[1.9 µM] | 5%[9.22 µM] | -3% | -4%
CCC(C)N1C(=O)S/C(=C/c2ccc(N3CCOCC3)cc2C)C1=O (centres undefined) | 9% | -2% | . | -14% | 10µM* | 14%
CC(C)Cn1c(SC(C)C(=O)Nc2ccc3c(c2)OCCO3)nc2ccccc2c1=O (centres undefined) | -4% | -14% | 17%[10 µM] | -9% | 16µM* | -1%
O=C1NCC(O)=C1C=Nc1ccccc1O | 18µM* | . | 8%[10 µM] | 8%[9.22 µM] | 2% | -2%
CCCCNc1c(C(=O)OCC)c(C)nc2c1cnn2CC | -2% | -12% | ? | -18% | 2% | 26%
CNC(=O)OC(C)CNS(=O)(=O)c1ccc(C)cc1 (centres undefined) | 1% | -8% | 10%[0.074 µM] | -4% | 0% | 11%
COc1ccccc1NC(=O)CN1CCN(Cc2ccccc2)CC1 | 2% | 2% | 8% | -6% | 10µM* | 11%
COc1cc(/C=N/NC(=O)c2cc(-c3ccco3)nc3ccccc23)cc(OC)c1O | ? | . | -1%[10 µM] | -8%[9.22 µM] | 22µM* | -12%
O=S1(=O)CCN(OCc2ccc(F)cc2Cl)CC1 | 4% | . | -2% | 15% | 6% | 3%
Cc1cc2cc(C)c3nnc(SCC(=O)Nc4ccc(S(=O)(=O)N5CCCCC5C)cc4)n3c2cc1C (centres undefined) | 1% | -12% | -12%[10 µM] | -16% | ? | 0%
COc1ccc(NC(=O)CN(C)CC(=O)Nc2ccc(Cl)cc2F)cc1 | 2% | . | -27% | 3% | ? | 0%
c1ccc(CNc2ncnc3ccccc23)cc1 | -4% | -28% | 4%[10 µM] | 4.5µM* | -1% | 6%

Screening data from PubChem BioAssay.
